These results are taken from PubChem BioAssay AID781 (Emory University Molecular Libraries Screening Center, 2007).

SMILES strings stand for the structures. The whole screen tested about 220,000 compounds, of which about 1,600 (0.73%) were called active. The entries come from a sample that favours actives as a whole. Unmarked numbers belong to inactive results.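 Rule for the calls: active = inhibition above about 70% (limit read from the data); inactive = the rest.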

This experiment deals with 14-3-3 protein zeta/delta (Bos taurus) (UniProt P63103). The experiment can be described thus: inhibitors of 14-3-3 zeta/Bad binding, primary screen, biochemical, TR-FRET, bovine 14-3-3 zeta (AID 781).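 Note: 0% = full 14-3-3 plus peptide FRET controls and 100% = background without 14-3-3.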 The settings on record: TR-FRET 14-3-3zeta/Dy647-pBad peptide displacement, 1 h; at 21.7 µM; hits give high values. (TR-FRET usually uses a lanthanide donor and a delayed reading to cut background.)
Chain of 14-3-3 protein zeta/delta (Bos taurus) (P63103 whole entry, looked up): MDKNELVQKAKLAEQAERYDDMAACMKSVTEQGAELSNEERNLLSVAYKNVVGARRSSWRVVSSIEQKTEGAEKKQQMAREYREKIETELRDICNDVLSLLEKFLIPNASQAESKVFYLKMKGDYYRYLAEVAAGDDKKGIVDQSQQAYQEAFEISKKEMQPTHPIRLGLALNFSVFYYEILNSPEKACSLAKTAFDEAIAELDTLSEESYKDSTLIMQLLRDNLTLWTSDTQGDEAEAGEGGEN
In the case of `Cc1cccc(NC(=S)NCCc2ccc(F)cc2)c1C`, the inhibition (usually the change of the read-out against control, counted positive when it falls) was 1.39%. In the case of `COC(=O)c1cc(NC(=O)CN2CCN(C(C)=O)CC2)cc(C(=O)OC)c1`, the inhibition was -3.76%. To `S=c1[nH]nc(-c2ccccc2)n1/N=C/c1c[nH]c2ccccc12` belongs -8.9%; to `COc1ccc(-c2c(C(C)=O)c(C)nc3sc4c(=O)n(-c5ccc(C)cc5)nnc4c23)cc1`, 81.2% (active); to `CN(C)S(=O)(=O)c1cccc(-c2nn(-c3ccccc3)cc2/C=C2\SC(=S)N(CC(=O)O)C2=O)c1`, 12%. To `O=C1CCCC(O)=C1N=Nc1ccc2ncsc2c1` belongs 3.62%. To `c1ccc(-c2ccccc2OCCN2CCCCC2)cc1` belongs 40.5%; to `Cc1ccsc1/C=N/NC(=O)Cc1cc(=O)[nH][nH]1`, -22.4%.

As for `CC(=O)Nc1ccc(S(=O)(=O)Nc2nccc(/C=C/c3ccccc3F)n2)cc1`, the inhibition is -3.98%.

As for `Cn1cc(/C=C/C(=O)N2CCCC(C(=O)c3ccc(C(F)(F)F)cc3)C2)cn1` (stereo not given), the inhibition is -7.47%. With `COC(=O)COc1ccc(C2NC(=O)NC(C)=C2C(=O)NCc2ccccc2)cc1OC` (stereo not given), the inhibition is -4.82%.

Consider `C[C@@H]1C[C@@H]2O[C@H]2/C=C\C=C\C(=O)Cc2c(Cl)c(O)cc(O)c2C(=O)O1`, for which the inhibition was -2.99%. To `COc1ccc(CNC(=O)C2CCN(S(C)(=O)=O)CC2)cc1` belongs -4.78%; to `O=C(COc1ccc(/C=N/NC(=O)c2ccc(O)cc2)cc1)Nc1ccc([N+](=O)[O-])cc1`, 74.2% [fluorescence artefact?] (active).

On to `Cc1onc(-c2ccccc2)c1C(=O)N=C(N)c1ccc(Cl)cc1`, for which the inhibition is -6.58%. To `Nc1nc(-c2sc3nc4c(cc3c2N)CCCC4)nc(N2CCOCC2)n1` belongs -13.9%.

For `O=C(NCc1cccnc1)c1cnc2ccccc2n1`, the inhibition is 13.6%. To `CCOC(=O)C1CCCCN1Cc1ccc(OC)c(OC)c1OC` (stereo not given) belongs 79.9% (active).

Consider `C/C=C(/C)C(=O)Nc1cccc(C2=NOC3(C2)C[C@@H](C(N)=O)N(C(=O)C2(C)CC2)C3)c1` (stereo not given in full), for which the inhibition is -2.68%. Turning to `COC(=O)c1c(NC(=O)c2c(Cl)cnn2C)sc(C)c1C`, the inhibition was -11.9%. In the case of `CCC(=O)Nc1ccc(S(=O)(=O)NCC2CCCO2)cc1` (stereo not given) it was -9.79%; in that of `CCN(c1ccccc1)S(=O)(=O)c1ccc(N)cc1`, 71.9% (active); in that of `O=[N+]([O-])c1ccc(N=Cc2c(O)ccc3ccccc23)cc1`, 2.73%.

For the compound `Cc1ccccc1NC(=O)CNc1ccccc1N1CCCCC1`, the inhibition was -11.4%. To `Cc1nc2ccccc2nc1N/N=C/c1ccc(O)cc1O` belongs -9.43%; to `Cc1cc(NC(=O)c2cnn3cccnc23)n(-c2ccccc2)n1`, 7.08%; to `Cc1cc([N+](=O)[O-])nn1CCCC(=O)Nc1cccnc1Cl`, -8.44%.

For the compound `Cc1ccc2nc(SCc3cn4c(C)cc(C)nc4n3)[nH]c2c1`, the inhibition is -0.6%. For the compound `Cc1ccc(CN2CCN(Cc3ccc(OCCO)cc3)CC2CCO)o1` (stereo not given), the inhibition was -4.12%. For the compound `Cc1cc(OCCCCOc2ccc(C#N)cc2)ccc1[N+](=O)[O-]`, the inhibition is -4.45%. To `COc1ccc(N2CCN(Cc3ccc(Br)s3)CC2)cc1` belongs 79.9% (active); to `Cn1c(N)c(C(=O)COC(=O)c2ccccc2NCc2ccco2)c(=O)n(C)c1=O`, 0.84%; to `Cc1oc2nc(SCC(=O)Nc3ccc(S(N)(=O)=O)cc3)nc(NC(=O)c3ccccc3)c2c1C`, -6.33%. In the case of `CN(c1ccccc1)S(=O)(=O)c1cc(C(=O)Nc2nc3ccccc3[nH]2)ccc1Cl` it was 1.7%; in that of `c1ccc(COc2ccccc2CNCc2cccnc2)cc1`, 77.2% (active). To `Cc1ccc(S(=O)(=O)/N=S(\C)C(C)C)cc1` (stereo not given) belongs 1.1%; to `Nc1nnc(SCCN2C(=O)c3ccccc3S2(=O)=O)s1`, 5.12%; to `O=C(Nc1ccccc1)N1CCN(C(=O)Nc2ccccc2)CC1`, -1.69%.

Consider `Cc1ccc(OCC(=O)Nc2ccc(-c3nc4ncccc4o3)cc2)cc1`, for which the inhibition was 78.8% (active).

Take `CC(=O)c1ccc(NC(=O)c2ccc3c(Cl)c4c(nc3c2)CCCC4)cc1`: the inhibition is 73.9% (active). Take `CCOCN(C(=O)Cn1c(C(C)O)nc2ccccc21)c1c(C)cccc1CC` (stereo not given): the inhibition was -12.3%.

For `Cc1nnc(SCCCCSc2nnc(C)c(=O)[nH]2)[nH]c1=O`, the inhibition was -6.9%. With `CCOc1ccc(N=C2SC(C(=O)O)CC(=O)N2C)cc1` (stereo not given), the inhibition was 13.2%. In the case of `COc1cc(OC)c(OC)cc1/C=N/Nc1ncnc2c1[nH]c1ccc(C)cc12` it was 94.3% (active). To `COc1ccc(-c2csc(Cc3nc(O)cs3)n2)cc1` belongs -15.6%; to `COCn1c(COc2ccccc2)nc2ccccc21`, 0.06%. To `O=C(N/N=C/c1ccco1)c1csc2c1CCCC2` belongs -2.18%; to `Cc1ccc(-c2csc(-c3cc(C)on3)n2)cc1`, 0.81%. For `COc1cc(C(=O)N(Cc2ccc(N(C)C)cc2)C2CCS(=O)(=O)C2)cc(OC)c1OC` (stereo not given), the inhibition was 94.9% (active). For `O=C1COc2ccc(C(=O)COC(=O)C3CC(O)CN3S(=O)(=O)c3ccc(Cl)cc3)cc2N1` (stereo not given), the inhibition was 0.1%. For `CN(CC(O)COc1ccc(S(=O)(=O)N2CCOCC2)cc1Cl)C1CCCCC1` (stereo not given), the inhibition was -11.1%. Turning to `OC(c1ccccc1)C(CN1CCOCC1)c1ccccc1` (stereo not given), the inhibition was 6.57%. To `CS(=O)(=O)c1ccc2nc(NC(=O)CN3CCCCCC3)sc2c1` belongs 66.8%; to `O=c1c(-c2ccccc2)coc2c(CN3CCOCC3)c(O)ccc12`, 81.7% (active); to `O=C(c1ccc2c(c1)N(Cc1ccc(F)cc1)C(=O)c1ccccc1S2(=O)=O)N1CCN(c2ccccn2)CC1`, -4.43%. To `Cc1ccc(NC(=O)c2nc[nH]c2C(=O)N[C@@H](CCCCNC(=O)OC(C)(C)C)C(=O)OC(C)(C)C)cc1` belongs -8.93%; to `O=C(CCc1ccccc1)NCc1cccnc1`, -1.29%. In the case of `Cc1ccc(OCC(=O)Nc2ccccc2Sc2ccc(Cl)cc2)c([N+](=O)[O-])n1` it was 71.7% [fluorescence artefact?] (active).

Take `COc1ccccc1NC(=O)CSc1nc2sc(C)c(C)c2c(=O)n1Cc1ccco1`: the inhibition is -6.57%. To `COc1ccc(/C=C(\NC(=O)c2ccc(OCC(C)C)cc2)C(=O)OCc2ccco2)cc1` belongs 2.32%. To `N/C(=N\OC(=O)Cc1ccccc1[N+](=O)[O-])c1ccc(Br)cc1` belongs 93.1% (active); to `COc1ccc(OC(C)C(=O)NCCc2nc3ccccc3[nH]2)cc1` (stereo not given), 4.28%. In the case of `COc1ccccc1CNC(=O)C1CCN(c2nc3ccccc3o2)CC1` it was -3.16%; in that of `CC(=O)NNC1=Nc2ccccc2N(C)C(C)C1` (stereo not given), -5.76%; in that of `O=C1c2ccccc2NC(c2ccccn2)N1NS(=O)(=O)c1ccccc1` (stereo not given), 5.35%.

With `O=S1(=O)C=C(SCCN2CCCC2)c2ccccc21`, the inhibition is 71.3% (active). To `CCC(=O)c1ccc(OCC(=O)Nc2ccc3nc(C)sc3c2)cc1` belongs 4.78%.

Regarding `Cc1csc(NC(=O)C2CCCN2C(=O)OCC(C)C)n1` (stereo not given), the inhibition is -4.68%. To `COc1ccc(CC(=O)NCC(=O)N/N=C/c2cc(Br)ccc2OC)cc1` belongs -0.33%. Turning to `CS(=O)(=O)N(Cc1ccccc1)c1ccc(C(=O)NN=C2CCCCCC2)cc1`, the inhibition is -15.2%. In the case of `Cc1ccc(C(=O)OC(C)CN2CCOCC2)cc1` (stereo not given), the inhibition is -4.58%. To `CC(C)c1cc(C(=O)O)n[nH]1` belongs 65.1%; to `O=C(NCc1cccs1)c1cc(-c2ccccn2)nc2ccc(Br)cc12`, 90.8% (active).

On to `O=C(COC(=O)Cn1cnc2ccccc2c1=O)NCC12CC3CC(CC(C3)C1)C2`, for which the inhibition was 1.53%.

With `NC(=O)c1c(NC(=O)CSc2nnc(-c3ccco3)n2N)sc2c1CCCC2`, the inhibition was -2.7%. For `O=c1cc(CO)oc(C(Nc2cccc(C(F)(F)F)c2)c2ccccn2)c1O` (stereo not given), the inhibition is 2.47%. In the case of `CN(C)CCN=c1cc(-c2ccccc2)oc2ccc(Cl)cc12` it was -12%.

For the compound `Brc1ccc2c(c1)[C@H]1OCC[C@H]1[C@@H](c1cccs1)N2`, the inhibition was 4.8%.

In the case of `CN1c2ccccc2-c2nc3ccccc3n2C1c1ccco1` (stereo not given), the inhibition is -9.91%. In the case of `c1ccc(C2CNCc3c2ccc2ccccc32)cc1` (stereo not given) it was -8.65%.

Turning to `Nc1ccc2nc3c(=O)[nH]c(=S)[nH]c3nc2c1`, the inhibition is 83.5% (active). Turning to `CCOC(=O)CN(C(=O)COc1nc(C)cc(C)c1C#N)c1ccc(Cl)cc1`, the inhibition was -3.15%. In the case of `O=C(Nc1ccccc1)N1CCN(Cc2ccccc2)CC1` it was 77.4% (active).

`COc1cc(CN2CC(C)CC(C)C2)cc([N+](=O)[O-])c1O` (stereo not given): the inhibition is -15.1%. In the case of `Cc1nn(CC#N)c(=O)n1N(C)c1ncc(C(F)(F)F)cc1Cl` it was -20.5%; in that of `OCCN(Cc1ccccc1)Cc1ccc(Cl)cc1`, 42.7%; in that of `CC(=O)Nc1ccc(S(=O)(=O)NC2(C(F)(F)F)C(=O)NC(C)=C2C#N)cc1` (stereo not given), -3.08%. Turning to `COCCCNC(=S)N(Cc1ccccc1)Cc1ccc(F)cc1`, the inhibition was -1.09%. Turning to `COc1ccc(NC(=S)N2CCc3cc(OC)c(OC)cc3C2)cc1`, the inhibition is -0.16%.

In the case of `COc1cc(OC)c(/C=N/NC(=O)c2ccc([N+](=O)[O-])cc2)cc1Br`, the inhibition was 5.09%. To `O=S(=O)(NCC1CCCO1)c1ccc2ccccc2c1` (stereo not given) belongs 2.47%. To `CC(=O)Nc1ccc(/C=N/Nc2ccc(C(=O)c3c(C)cc4ccccn34)cc2[N+](=O)[O-])cc1` belongs 84.9% (active); to `CC(C)Cn1c(N)c(C(=O)NCc2cccs2)c2nc3ccccc3nc21`, 6.16%.

As for `COc1ccc(C(=O)Nc2cccnc2)cc1C(=O)Nc1cccnc1`, the inhibition is 2.89%. In the case of `COC(=O)c1c(C)oc(C)c1S(=O)(=O)Nc1ccc(C(C)C)cc1` it was 3.11%.
